# Assay results as given in PubChem BioAssay (NCI).
# About 83,000 compounds went through this panel and 20% of them were active in at least one assay; those are over-represented in the sample as a whole.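 Single-concentration screen, 48 h exposure, 96-well plates. Endpoint: percent growth. Below 10 = active.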 Values without a mark were called inactive. The source made the active and inactive calls.
# Experiments:
# Assay in all cases: NCI-60 one-dose screen, 48 h (100 = growth as untreated, 0 = no growth, -100 = all killed)
# Settings in all cases: 10 µM unless noted
# NCI-H23 lung = tested on: NCI-H23 lung
# NCI-H226 lung = tested on: NCI-H226 lung
# NCI-H322M lung = tested on: NCI-H322M lung
# HOP-62 NSCLC = tested on: HOP-62 NSCLC
# NCI-H460 lung = tested on: NCI-H460 lung
# NCI-H522 lung = tested on: NCI-H522 lung
# A549/ATCC NSCLC = tested on: A549/ATCC NSCLC
# 786-0 renal = tested on: 786-0 renal
# COLO 205 colon = tested on: COLO 205 colon
# DU-145 prostate = tested on: DU-145 prostate
# K-562 leukemia = tested on: K-562 leukemia
# MALME-3M melanoma = tested on: MALME-3M melanoma
# MDA-MB-231 breast = tested on: MDA-MB-231 breast
# RXF 393 renal = tested on: RXF 393 renal
# SF-268 CNS = tested on: SF-268 CNS
# SF-295 CNS = tested on: SF-295 CNS
# SF-539 CNS = tested on: SF-539 CNS
# UACC-257 melanoma = tested on: UACC-257 melanoma
# HCT-15 colon = tested on: HCT-15 colon
# M14 melanoma = tested on: M14 melanoma
Compound,growth (NCI-H23 lung),growth (NCI-H226 lung),growth (NCI-H322M lung),growth (HOP-62 NSCLC),growth (NCI-H460 lung),growth (NCI-H522 lung),growth (A549/ATCC NSCLC),growth (786-0 renal),growth (COLO 205 colon),growth (DU-145 prostate),growth (K-562 leukemia),growth (MALME-3M melanoma),growth (MDA-MB-231 breast),growth (RXF 393 renal),growth (SF-268 CNS),growth (SF-295 CNS),growth (SF-539 CNS),growth (UACC-257 melanoma) [%],growth (HCT-15 colon),growth (M14 melanoma)
O=C(Nc1ccc(C2=NCCCN2)cc1)Nc1ccc(C2=NCCCN2)cc1,67.4%,75%,94.5%,101%,88.8%,80.1%,99.9%,84.3%,128%,103%,76.1%,104%,112%,106%,96.8%,92.2%,80.1%,96.1,106%,–
Fc1ccc(-c2nnc(/C=C/c3cn(-c4ccccc4)nc3-c3ccccc3)o2)cc1,88%,92.8%,95.5%,87.4%,78.6%,85.3%,75.2%,89.8%,94.2%,110%,107%,88.9%,94.2%,105%,103%,94.4%,89.1%,–,96.1%,93.1%
CCCc1nn(C)c2c(=O)[nH]c(-c3cc(S(=O)(=O)N4CCN(C)CC4)ccc3OCC)nc12,99%,102%,101%,104%,114%,88.9%,96.2%,98.5%,99.8%,113%,97.9%,102%,90.5%,120%,119%,93%,111%,97.9,103%,–
CC1CC(C)/C(=N/NC(N)=O)C(C(O)CC2CCC(=O)NC2=O)C1 (centres undefined),36.1%,42.3%,14.4%,49.3%,31.7%,18%,27.7%,25%,42.1%,37.4%,40.8%,35.6%,46.9%,38.2%,34.1%,-9.66% (active),–,54.9,37.8%,34.1%
O=C1C(Cl)=C(N=Nc2c(Cl)c(O)c3ccccc3c2O)C(=O)c2ccccc21,68.2%,90.1%,45%,52.1%,55.7%,72.7%,51.9%,98.4%,86.7%,81.3%,37.1%,43.1%,61.2%,88.5%,77.9%,33.2%,96.2%,–,61.7%,59.5%
CSc1nc2c(c(=O)[nH]1)C(c1ccc(Cl)cc1)C1=C(N2)/C(=C/c2ccc(Cl)cc2)CNC1 (centres undefined),69%,78.9%,64.1%,-2.54% (active),37.3%,79.3%,32.2%,88.4%,29.2%,39.3%,8.37% (active),91.9%,40.4%,52.3%,10.1%,69.3%,–,81.9,13.5%,64.1%
Nc1ccc(S(=O)(=O)Nc2ncccn2)cc1,114%,100%,120%,108%,108%,106%,100%,107%,114%,104%,104%,118%,98.6%,118%,108%,104%,–,105,99.1%,115%
COc1cc2c(cc1OCCCOc1ccc(-c3cc4ccccc4c4ccccc34)cc1)N=C[C@@H]1CCCN1C2=O,-39.3% (active),-78.7% (active),-69.4% (active),-45% (active),-45.2% (active),-43.9% (active),-17.4% (active),-79.9% (active),-0.637% (active),-35.6% (active),10.5%,-57.9% (active),-71.2% (active),-49.6% (active),-61.2% (active),-64.6% (active),-57.6% (active),–,-64% (active),-34.2% (active)
CO[C@H]1/C=C/O[C@@]2(C)Oc3c(C)c(O)c4c(O)c(c(/C=N/N5CCN(C)CC5)c(O)c4c3C2=O)NC(=O)/C(C)=C\C=C\C(C)[C@H](O)[C@@H](C)[C@@H](O)[C@@H](C)[C@@H](OC(C)=O)[C@@H]1C (some centres undefined),96.3%,84.5%,112%,99.4%,103%,105%,97.1%,96.6%,103%,104%,100%,105%,98.5%,104%,109%,98.8%,–,103,87.7%,102%
N#Cc1cnc2cc(OC[C@H](O)CO)c(NC(=O)CC3CSSC3)cc2c1Nc1ccc(OCc2cccc(F)c2)c(Cl)c1,-73.4% (active),-62.3% (active),-85.4% (active),-60.8% (active),-70.7% (active),-68.3% (active),-69.3% (active),-63.2% (active),-79.4% (active),-93.5% (active),-100% (active),-67% (active),-54.9% (active),-86.1% (active),-56.3% (active),-82.1% (active),-85.8% (active),–,27.3%,-66.8% (active)
COc1ccc(Nc2ccnc(NCCCNc3ccnc4cc(Cl)ccc34)n2)cc1,58.1%,69.6%,3.32% (active),46.9%,-56.5% (active),-55% (active),-14.5% (active),-97.7% (active),-65% (active),22.4%,-19.2% (active),-81.5% (active),-73.4% (active),-90% (active),-28.6% (active),-82.2% (active),-100% (active),–,-54.6% (active),-91.9% (active)
CCOC(Cc1c(N)[nH]c(=S)[nH]c1=O)OCC,104%,96.8%,98.9%,102%,114%,93%,104%,109%,105%,115%,98.5%,99.5%,111%,108%,111%,–,99.4%,103,106%,105%
COC(=O)[C@]12CC[C@@H](C)[C@H](C)[C@@H]1C1=CC[C@@H]3[C@@]4(C)C[C@@H](OC(=O)c5ccco5)[C@H](O)[C@@](C)(CO)[C@@H]4[C@H](O)C[C@@]3(C)[C@]1(C)CC2,-84.1% (active),-53.4% (active),-93.8% (active),-88.3% (active),-84.7% (active),-83.3% (active),-92.7% (active),-77.8% (active),-93.3% (active),-100% (active),-100% (active),-73.4% (active),-65.7% (active),-79% (active),-79.6% (active),-98.3% (active),-90.1% (active),–,-95.7% (active),-59.5% (active)
Nc1ccc2c3c(cccc13)-c1ccccc1-2,97.7%,55.5%,75.1%,100%,99.1%,68.5%,85.1%,68.4%,96.5%,109%,84.4%,98.4%,76.5%,93%,78.4%,102%,–,104,86.1%,90.2%
CC(c1cc(Cl)ccc1O)c1cc(Cl)ccc1O,17.9%,82.5%,80%,84.3%,15.7%,-39.3% (active),29.3%,90%,41.2%,50.7%,28.7%,16.5%,43.8%,49.6%,35%,45.9%,–,33,29.7%,22.7%
Cn1c(=O)c2c(nc(Br)n2CCC(=O)Nc2ccc(F)cc2)n(C)c1=O,101%,101%,106%,92.4%,109%,87.9%,85.2%,100%,112%,118%,97.5%,105%,102%,118%,111%,104%,98.7%,–,108%,96.3%
